Compounds without any hit were thinned out: in the full panel of roughly 79,000, 15% have a hit. Activity calls are given as the source filed them. Rule as the data show it: active = growth inhibition above about 70%; inactive = the rest.
Columns and labels:
[1] = NCI Yeast Anticancer Drug Screen. Data for the rad52 strain (AID 147);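 also: 0% = growth of vehicle-treated control cultures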; conditions: S. cerevisiae rad52 mutant growth inhibition, stronger effect = higher value
Summary of the method: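 Screen used a yeast mutant impaired in DNA repair. After compound exposure, growth was measured. Values reflect inhibition compared with vehicle-treated cells.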

[2] = NCI Yeast Anticancer Drug Screen. Data for the wt1 strain (AID 149);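 also: 0% = growth of vehicle-treated wt1 cultures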; conditions: S. cerevisiae wt1 strain (SPY 50644) growth inhibition, stronger effect = higher value
Summary of the method: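 Compounds are added to wt1 yeast cultures. Growth is then measured. Inhibition is expressed relative to vehicle-treated controls.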

[3] = NCI Yeast Anticancer Drug Screen. Data for the rad50 strain (AID 155);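 also: 0% = growth of vehicle-only cultures of the same strain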; conditions: S. cerevisiae rad50 strain growth inhibition, stronger effect = higher value
Summary of the method: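 Inhibition values express reduced yeast growth in compound-treated cultures relative to vehicle-treated controls.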

[4] = NCI Yeast Anticancer Drug Screen. Data for the mec2-1 strain (AID 157); conditions: S. cerevisiae mec2-1 strain, stronger effect = higher value
Summary of the method: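 Readout is yeast growth inhibition, normalised to vehicle-treated controls, in the mec2-1 strain exposed to compound.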

[5] = NCI Yeast Anticancer Drug Screen. Data for the rad14 strain (AID 159);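 also: 0% = growth of vehicle-treated control cultures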; conditions: S. cerevisiae rad14 strain growth inhibition, stronger effect = higher value
Summary of the method: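 A mutant yeast strain defective in DNA damage repair is treated with compound; inhibition of its growth is scored against untreated, vehicle-exposed cultures.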

[6] = NCI Yeast Anticancer Drug Screen. Data for the sgs1 mgt1 strain (AID 161);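 also: 0% = growth of cultures given vehicle only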; conditions: S. cerevisiae sgs1 mgt1 strain, stronger effect = higher value
Summary of the method: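 Compounds are added to genetically altered yeast, and growth is compared with cultures given vehicle alone to give percent inhibition.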

[7] = NCI Yeast Anticancer Drug Screen. Data for the CLN2oe strain (AID 163);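 also: 0% = growth of vehicle-only control cultures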; conditions: S. cerevisiae CLN2oe strain, stronger effect = higher value
Summary of the method: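 Values reflect how much compound exposure reduced yeast growth, referenced to vehicle-exposed cells. Assay organism is a strain with a defined genetic change affecting cell-cycle control.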

[8] = NCI Yeast Anticancer Drug Screen. Data for the cln2 rad14 strain (AID 165);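 also: 0% = growth equal to vehicle treated cultures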; conditions: S. cerevisiae cln2 rad14 strain, stronger effect = higher value
Summary of the method: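 Relative to vehicle controls, growth inhibition of compound-treated cln2 rad14 yeast was recorded.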

[9] = NCI Yeast Anticancer Drug Screen. Data for the bub3 strain (AID 167); conditions: S. cerevisiae bub3 mutant strain, stronger effect = higher value
Summary of the method: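 Steps: expose the mutant yeast strain to compound; grow alongside vehicle-treated cultures; measure growth; express inhibition against the vehicle cultures.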

[10] = NCI Yeast Anticancer Drug Screen. Data for the wt2 strain (AID 169);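 also: 0% = growth of vehicle-treated yeast cultures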; conditions: S. cerevisiae wt2 strain growth inhibition, stronger effect = higher value
Summary of the method: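 Values express reduction in yeast growth under compound treatment, referenced to vehicle-treated cells.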

[11] = NCI Yeast Anticancer Drug Screen. Data for the mlh1 strain (AID 171);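 also: 0% = growth of vehicle-treated control cultures of the same strain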; conditions: S. cerevisiae mlh1 strain growth inhibition, stronger effect = higher value
Summary of the method: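 Steps: expose the defined-mutant yeast strain to compound; expose a parallel culture to vehicle; measure growth; express compound effect as inhibition relative to the vehicle culture.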

[12] = NCI Yeast Anticancer Drug Screen. Data for the sgs1 strain (AID 173);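 also: 0% = growth of vehicle-only control cultures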; conditions: S. cerevisiae sgs1 mutant, stronger effect = higher value
Summary of the method: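 Treat defined-mutant yeast with compound; measure growth; calculate inhibition relative to vehicle-treated cells.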

[13] = NCI Yeast Anticancer Drug Screen. Data for the mlh1 rad18 strain (AID 175); conditions: S. cerevisiae mlh1 rad18 strain growth inhibition, stronger effect = higher value
Summary of the method: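 Test agents were incubated with a yeast strain of defined genotype (DNA damage repair defect). Inhibition of growth was derived by comparison with vehicle-exposed cultures.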

[14] = NCI Yeast Anticancer Drug Screen. Data for the rad18 strain (AID 177); conditions: S. cerevisiae rad18 mutant growth inhibition, stronger effect = higher value
Summary of the method: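 A genetically defined yeast mutant impaired in DNA damage repair was treated with test compounds, then its growth was measured against cultures receiving vehicle alone.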

[15] = NCI Yeast Anticancer Drug Screen. Data for the rad50EPP+ strain (AID 151);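 also: 0% = growth of vehicle-treated control cultures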; conditions: S. cerevisiae rad50 mutant strain, stronger effect = higher value
Summary of the method: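 Exposing the rad50EPP+ strain to each compound, growth was compared with vehicle-only cultures to give inhibition.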

[16] = at 5.0 µM (retest, dose inferred, filed as 0.5)
[17] = at 50.0 µM (retest, dose inferred, filed as 5.0)

Measured: growth inhibition

CN(C)CC1CCCc2ccccc2C1=O (stereo unspecified)
active: [1]; at 100.0 µM 76% | [3]; at 100.0 µM 91% | [4]; at 100.0 µM 85% | [5]; at 100.0 µM 81% | [7]; at 100.0 µM 89% | [9]; at 100.0 µM 95% | [10]; at 100.0 µM 76% | [11]; at 33.0 µM 76% | [11]; at 100.0 µM 95% | [12]; at 100.0 µM 84% | [13]; at 50.0 µM 70.2% | [14]; at 100.0 µM 85%
inactive: [1]; at 1.2 µM -43% | [1]; at 3.7 µM -39% | [1]; at 11.0 µM -41% | [1]; at 33.0 µM 2% | [2]; at 1.2 µM 1% | [2]; at 3.7 µM -11% | [2]; at 11.0 µM -1% | [2]; at 33.0 µM 9% | [2]; at 100.0 µM 53% | [3]; at 1.2 µM -5% | [3]; at 3.7 µM -2% | [3]; [16] -14% | [3]; at 11.0 µM 5% | [3]; at 33.0 µM 41% | [3]; [17] 40% | [3]; at 50.0 µM 66.2% | [4]; at 1.2 µM -4% | [4]; at 3.7 µM -12% | [4]; [16] -11% | [4]; at 11.0 µM -7% | [4]; at 33.0 µM 20% | [4]; [17] -2% | [4]; at 50.0 µM 23.4% | [5]; at 1.2 µM -6% | [5]; at 3.7 µM -13% | [5]; at 11.0 µM 3% | [5]; at 33.0 µM 12% | [6]; [16] -1% | [6]; [17] 22% | [6]; at 50.0 µM 50.3% | [7]; at 1.2 µM -7% | [7]; at 3.7 µM 1% | [7]; at 11.0 µM 22% | [7]; at 33.0 µM 14% | [8]; [16] -10% | [8]; [17] 20% | [8]; at 50.0 µM 5.05% | [9]; at 1.2 µM 24% | [9]; at 3.7 µM 23% | [9]; [16] -25% | [9]; at 11.0 µM 19% | [9]; at 33.0 µM 28% | [9]; [17] 40% | [9]; at 50.0 µM 32.3% | [10]; at 1.2 µM -32% | [10]; at 3.7 µM -31% | [10]; at 11.0 µM -36% | [10]; at 33.0 µM -1% | [11]; at 1.2 µM 23% | [11]; at 3.7 µM 28% | [11]; at 11.0 µM 29% | [12]; at 1.2 µM -15% | [12]; at 3.7 µM -12% | [12]; at 11.0 µM 12% | [12]; at 33.0 µM 32% | [13]; [16] 13% | [13]; [17] 66% | [14]; at 1.2 µM -14% | [14]; at 3.7 µM 7% | [14]; at 11.0 µM 2% | [14]; at 33.0 µM 38%

O=C(Nc1cccc(C(F)(F)F)c1)Oc1ccc(Cl)cc1C(=O)c1ccccc1
active: [1]; at 11.0 µM 80% | [1]; at 100.0 µM 98% | [2]; at 11.0 µM 76% | [2]; at 33.0 µM 80% | [2]; at 100.0 µM 97% | [15]; at 100.0 µM 96% | [3]; [16] 99% | [3]; at 11.0 µM 90% | [3]; at 33.0 µM 82% | [3]; [17] 97% | [3]; at 50.0 µM 90.4% | [3]; at 100.0 µM 98% | [4]; [16] 100% | [4]; at 11.0 µM 88% | [4]; at 33.0 µM 97% | [4]; [17] 89% | [4]; at 50.0 µM 92.9% | [4]; at 100.0 µM 97% | [5]; at 100.0 µM 97% | [6]; [17] 98% | [6]; at 50.0 µM 92.9% | [8]; [17] 98% | [8]; at 50.0 µM 93% | [9]; at 11.0 µM 83% | [9]; at 33.0 µM 91% | [9]; [17] 96% | [9]; at 50.0 µM 91% | [9]; at 100.0 µM 97% | [10]; at 11.0 µM 91% | [10]; at 33.0 µM 77% | [10]; at 100.0 µM 98% | [11]; at 11.0 µM 88% | [11]; at 33.0 µM 70% | [11]; at 100.0 µM 97% | [13]; [16] 100% | [13]; [17] 93% | [13]; at 50.0 µM 91.2% | [14]; at 11.0 µM 91% | [14]; at 33.0 µM 86% | [14]; at 100.0 µM 98%
inactive: [1]; at 1.2 µM 15% | [1]; at 3.7 µM 17% | [1]; at 33.0 µM 69% | [2]; at 1.2 µM 18% | [2]; at 3.7 µM 13% | [15]; at 1.2 µM 26% | [15]; at 3.7 µM 7% | [15]; at 11.0 µM 34% | [15]; at 33.0 µM 41% | [3]; at 1.2 µM 22% | [3]; at 3.7 µM 17% | [4]; at 1.2 µM 19% | [4]; at 3.7 µM 42% | [5]; at 1.2 µM -3% | [5]; at 3.7 µM -2% | [5]; at 11.0 µM 51% | [5]; at 33.0 µM 64% | [6]; [16] -34% | [8]; [16] 31% | [9]; at 1.2 µM 10% | [9]; at 3.7 µM 24% | [9]; [16] 15% | [10]; at 1.2 µM 15% | [10]; at 3.7 µM 6% | [11]; at 1.2 µM 9% | [11]; at 3.7 µM 8% | [14]; at 1.2 µM 6% | [14]; at 3.7 µM 21%

From PubChem BioAssay (NCI)
